Source: PubChem (National Center for Advancing Translational Sciences (NCATS))
Rows were chosen to be rich in hits. Some 7.4% of all compounds tested hit in one or more screens of this group.
SNCA viab count: reduces viability of HEK-293 SNCA reporter cells. Potency, µM (doses to about 57.1 µM), hits mostly cytotoxic. HEK-293-SNCA-luc viability, GF-AFC fluorescence, 24 h. 0.12% of 150,000 active; also: nearly all actives have a fitted effect of over 30% in size
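Cytotoxicity counterscreen: after 24 h compound treatment of genome-edited SNCA-luciferase HEK-293 cells, live-cell protease substrate GF-AFC read by fluorescence after 30 min; activity scaled between DMSO (0%) and medium-only (-100%), curves Hill-fitted.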
SNCA expr inhib: SNCA gene expression inhibition | Potency, µM (titrated, usually from 57.2 µM), hits mostly inhibitors | HEK-293 SNCA-luciferase knock-in, luminescence, 24 h | 0.17% of 140,000 active | AID 1671194; also: nearly all actives have a fitted effect of over 45% in size
NIH3T3 tox: NIH 3T3 cell cytotoxicity; 4.3% of 94,000 active; Potency, µM (titrated, usually from 96.7 µM), usual class: inhibitors; NIH 3T3 viability, CellTiter-Glo ATP luminescence, 48-72 h; also: nearly all actives have a fitted effect of over 55% in size
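Mouse fibroblast NIH 3T3 cells, 400 per well, received compound via pintool and were incubated for 48 or 72 hr prior to CellTiter-Glo ATP luminescence measurement.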
hNpr1 antagonist: human Npr1 receptor antagonism. 1.6% of 76,000 active. P16066. HEK293 hNpr1 GloSensor cGMP, ANP-stimulated luminescence. Potency, µM (highest dose often 46.3 µM), hits mostly inhibitors; calls by dose curve; also: nearly all actives have a fitted effect of over 60% in size
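Compound pre-incubated 30 min at room temperature on GloSensor-loaded HEK293 cells stably carrying hNpr1 and the pGS-40F cGMP biosensor. Stimulation uses hNppA at 0.1 nM final; luminescence is taken at baseline and 20 min post-agonist.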
FLuc inh: Photinus pyralis luciferase inhibition; purified P. pyralis luciferase, luminescence, biochemical; Potency, µM (top dose mostly 115 µM), usual class: inhibitors; 2.5% of 76,000 active; AID 1347043; also: nearly all actives have a fitted effect of over 65% in size
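Purified P. pyralis luciferase (10nM final) in 50mM Tris acetate pH 7.5, 10mM Mg acetate, 0.01% Tween-20, 0.05% BSA with 10uM D-luciferin and 10uM ATP. Compounds titrated qHTS. Luminescence imaged on CCD.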
HEK293 tox: cytotoxic compounds in HEK 293 cells; AID 1345083; Potency, µM (top dose mostly 115 µM), hits mostly inhibitors; 6.6% of 94,000 active; HEK 293 viability, ATP luminescence (CellTiter-Glo), 48-72 h; also: nearly all actives have a fitted effect of over 60% in size
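HEK 293 cells at 250 cells/well were exposed to compounds by pintool transfer for 48 or 72 hr at 37 degree Celsius, 5% CO2. Viability was read as ATP-coupled luminescence with CellTiter-Glo after 10 min at room temperature.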
Npr1 antag conf: hNpr1 antagonism, confirmation assay; shares compounds with hNpr1 antagonist; HEK293 hNpr1 cGMP GloSensor luminescence, ANP-stimulated; Potency, µM (titrated, usually from 57.6 µM), most hits filed as inhibitors; 76% of 1,400 active; calls by dose curve; also: nearly all actives have a fitted effect of over 70% in size
NPR2 antag: selectivity test of Npr1 antagonists against human Npr2 | shares compounds with hNpr1 antagonist | HEK293 hNpr2 GloSensor cGMP luminescence, CNP-stimulated | Potency, µM (highest dose often 57.6 µM), most hits filed as inhibitors | 67% of 1,400 active; calls by dose curve; also: nearly all actives have a fitted effect of over 70% in size
FLuc inh counter: FLuc enzyme inhibition, Npr1 counter-screen. shares compounds with hNpr1 antagonist. purified FLuc enzyme, luminescence, Km substrate. Potency, µM (titrated, usually from 57.6 µM), usual class: inhibitors. 0.7% of 1,400 active; also: series mostly up to about 58 µM
GloSensor cGMP: reduces cGMP signal in GloSensor control cells | HEK293 GloSensor cGMP, SNP-stimulated, luminescence | Potency, µM (titrated, usually from 57.6 µM), hits mostly inhibitors | AID 1347051 | 69% of 1,400 active | shares compounds with hNpr1 antagonist; calls by dose curve; also: nearly all actives have a fitted effect of over 70% in size
Large screens that a line does not name were inactive (follow-up assays come after a bar, where shown). Unless noted, calls follow the shape of the dose curve; as a rule, active = well fitted curve in the direction sought with a large enough effect; inconclusive = small, poorly fitted or top-dose-only effect, or another doubt; inactive = no such curve, though single readings can be large; an effect the other way counts as inactive or inconclusive.

Fc1ccc(-c2cnc([C@@H]3COCCN3Cc3c[nH]c4ccccc34)[nH]2)c(F)c1	SNCA expr inhib inconclusive, NIH3T3 tox inconclusive, hNpr1 antagonist 25µM, HEK293 tox 79µM | Npr1 antag conf 35µM | NPR2 antag 44µM | FLuc inh counter inactive | GloSensor cGMP 40µM
O=C(c1ccc(Cl)cc1)N(Cc1ccco1)Cc1ccco1	none (no result: NIH3T3 tox, hNpr1 antagonist, FLuc inh, HEK293 tox)
COc1ccccc1Nc1ncc2c(n1)CN(C(=O)c1ccccc1)CCN2	SNCA expr inhib inconclusive, NIH3T3 tox inconclusive, hNpr1 antagonist 32µM, HEK293 tox inconclusive | Npr1 antag conf 40µM | NPR2 antag inconclusive | FLuc inh counter inactive | GloSensor cGMP 40µM
CCc1[nH]c2ccc(CNC(=O)c3scc4c3OCCO4)cc2c1C	FLuc inh inconclusive, HEK293 tox inconclusive
Cc1nn(-c2ccccc2)c2c1C(C1CC1)N(C1CCN(C(=O)c3cccc(Cl)c3)CC1)C2=O (stereo not given)	HEK293 tox inconclusive (no result: SNCA viab count, SNCA expr inhib, hNpr1 antagonist, FLuc inh)
CCCc1cc(NCc2cn3c(n2)SCC3)n2nccc2n1	none
CN1CCN(C(=O)c2ccc3oc(-c4cccnc4)nc3c2)CC1	none (no result: hNpr1 antagonist, FLuc inh)
COc1nccc(N2CCC(CC(=O)NCc3ccccc3F)CC2)n1	NIH3T3 tox inconclusive, hNpr1 antagonist inconclusive, HEK293 tox inconclusive | Npr1 antag conf inconclusive | NPR2 antag inconclusive | FLuc inh counter inactive | GloSensor cGMP inconclusive
O=C(C1CC1)N1CCCC1C(=O)N1CCCC1c1nc2ccncc2[nH]1 (stereo not given)	none (no result: hNpr1 antagonist, FLuc inh)
Cc1nn(C)c(C)c1CCCN(C)C(=O)c1ccc2c(c1)C(O)CCCCCN2C (stereo not given)	NIH3T3 tox inconclusive, hNpr1 antagonist 11µM, HEK293 tox 35µM | Npr1 antag conf 12µM | NPR2 antag 14µM | FLuc inh counter inactive | GloSensor cGMP 9.7µM
COc1ccc(C(=O)Nc2ccc(-c3noc([C@@H]4CCCN4CCCc4ccccc4)n3)cn2)cc1	NIH3T3 tox inconclusive, hNpr1 antagonist 13µM, HEK293 tox 16µM | Npr1 antag conf 17µM | NPR2 antag 19µM | FLuc inh counter inactive | GloSensor cGMP 14µM
COc1ccc(CN2C[C@H]3CN(Cc4ccc5c(c4)OCCO5)CCN3C2=O)cc1	NIH3T3 tox inconclusive, hNpr1 antagonist 10µM, HEK293 tox inconclusive | Npr1 antag conf 14µM | NPR2 antag 16µM | FLuc inh counter inactive | GloSensor cGMP 14µM
O=C1N(Cc2cccnc2)C[C@H]2CN(Cc3ccc(C(F)(F)F)cc3)CCN12	NIH3T3 tox inconclusive, hNpr1 antagonist 10µM, HEK293 tox inconclusive | Npr1 antag conf 13µM | NPR2 antag 18µM | FLuc inh counter inactive | GloSensor cGMP 13µM
COC(=O)C1=CO[C@@H](O[C@@H]2O[C@H](CO)[C@@H](O)[C@H](O)[C@H]2O)[C@H]2[C@@H]1[C@H](O)C[C@]2(C)O	none (no result: SNCA expr inhib, NIH3T3 tox, hNpr1 antagonist, FLuc inh, HEK293 tox)
Fc1ccc(C2Cn3nnc(-c4nc(C5CCCCC5)no4)c3CO2)cc1 (stereo not given)	hNpr1 antagonist inconclusive | Npr1 antag conf 12µM | NPR2 antag 9.7µM | FLuc inh counter inactive | GloSensor cGMP inactive
Cc1nc(N2CCC(C(=O)NC3CCCCCCC3)CC2)cc(C(F)(F)F)n1	hNpr1 antagonist 10µM, FLuc inh inconclusive, HEK293 tox inconclusive | Npr1 antag conf 7.69µM | NPR2 antag 13.7µM | FLuc inh counter inactive | GloSensor cGMP 7.69µM
CC(C)(C)OC(=O)N1CC(NCc2ccc(-c3ccc(OC(F)(F)F)cc3)cc2)C1	SNCA viab count inconclusive, SNCA expr inhib inconclusive, NIH3T3 tox inconclusive, HEK293 tox inconclusive (no result: hNpr1 antagonist, FLuc inh) | Npr1 antag conf 21.7µM | NPR2 antag 21.7µM | FLuc inh counter inactive | GloSensor cGMP 17.2µM
N#Cc1ccccc1CN1CCCC(C(=O)NCc2ccccc2)CCNC(=O)CC1 (stereo not given)	hNpr1 antagonist 4µM | Npr1 antag conf 14µM | NPR2 antag 6.1µM | FLuc inh counter inactive | GloSensor cGMP inactive
COc1ccc(-c2ccc(C(=O)NCc3cccc(Cl)c3)cc2)nn1	HEK293 tox inconclusive (no result: SNCA viab count, SNCA expr inhib, hNpr1 antagonist, FLuc inh)
COCC1CN(C2CCC2)CC12CCN(C(=O)c1ccco1)CC2 (stereo not given)	NIH3T3 tox inconclusive, HEK293 tox inconclusive
O=C(C1CC1)N1CCC(Cc2nc(C3CCOCC3)no2)CC1	none
Cc1ccc(C(=O)N2CCN(C(=O)c3nnn4c3COC(c3ccc(F)cc3)C4)CC2)cc1C (stereo not given)	NIH3T3 tox inconclusive, hNpr1 antagonist 11.2µM, HEK293 tox 44.7µM | Npr1 antag conf 27.3µM | NPR2 antag 21.7µM | FLuc inh counter inactive | GloSensor cGMP 24.3µM
CCc1nc(-c2ccc(OC3CCN(C(=O)COc4ccc(F)cc4)C3)cc2)no1 (stereo not given)	NIH3T3 tox inconclusive, hNpr1 antagonist inconclusive, HEK293 tox inconclusive
CCOC(=O)c1ccc(CNC(=O)N2CCC3(CC2)CN(c2ccccc2)C3=O)cc1	NIH3T3 tox inconclusive, hNpr1 antagonist inconclusive, HEK293 tox inconclusive | Npr1 antag conf inconclusive | NPR2 antag inconclusive | FLuc inh counter inactive | GloSensor cGMP inconclusive
N#Cc1ccc(CN2CC(Oc3ccc(F)c(F)c3)C2)cc1	NIH3T3 tox inconclusive, HEK293 tox inconclusive (no result: hNpr1 antagonist, FLuc inh)
O=C(Cc1c[nH]c2ncc(-c3ccc(Oc4ccccc4)cc3)cc12)N1CCOCC1	SNCA viab count inconclusive, SNCA expr inhib 25.1µM, NIH3T3 tox inconclusive, hNpr1 antagonist 10µM, HEK293 tox 56.2µM | Npr1 antag conf 12.5µM | NPR2 antag 17.7µM | FLuc inh counter inconclusive | GloSensor cGMP 11.1µM
